Measured values reported in PubChem BioAssay AID1851 (National Center for Advancing Translational Sciences (NCATS), 2009).
Values joined by “and” are separate entries in the source; they are usually repeats but may differ in a detail not shown here. Identical values can stand only once. The campaign covered roughly 16,000 compounds. About 2,600 (16%) were called active. Roughly 20% stayed inconclusive and do not appear here. Calls follow the shape of the dose curve; as a rule, active = well fitted curve in the direction sought with a large enough effect; inconclusive = small, poorly fitted or top-dose-only effect, or effect the other way; inactive = no such curve, though single readings can be large or run the other way. The list is a sample of the results.

Target: Cytochrome P450 2D6 (Homo sapiens) (UniProt P10635)
Sequence (P10635 whole entry, looked up): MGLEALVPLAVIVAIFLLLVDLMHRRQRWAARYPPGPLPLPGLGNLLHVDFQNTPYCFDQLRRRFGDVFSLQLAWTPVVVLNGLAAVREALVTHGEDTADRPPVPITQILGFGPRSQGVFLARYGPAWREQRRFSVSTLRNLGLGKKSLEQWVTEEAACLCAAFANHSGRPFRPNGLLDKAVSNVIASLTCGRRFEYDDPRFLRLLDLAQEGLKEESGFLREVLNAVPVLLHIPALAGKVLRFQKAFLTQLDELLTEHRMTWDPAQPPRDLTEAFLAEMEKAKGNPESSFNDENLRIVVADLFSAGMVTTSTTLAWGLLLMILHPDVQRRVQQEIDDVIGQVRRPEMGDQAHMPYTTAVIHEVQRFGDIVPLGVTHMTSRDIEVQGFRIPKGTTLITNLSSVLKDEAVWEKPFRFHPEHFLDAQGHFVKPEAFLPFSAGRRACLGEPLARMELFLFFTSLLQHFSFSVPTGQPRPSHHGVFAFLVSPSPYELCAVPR
Test: Cytochrome panel assay with activity outcomes
Details: recombinant CYP, pro-luciferin dealkylation, luminescence, p450-cyp2d6; series mostly up to 57.1 µM; activity, negative = inhibition: at the top concentration
% is scaled to controls: 0 for no effect and ±100 for the full control effect.

Structure (SMILES) | activity, negative = inhibition | AC50
CN1CCN(c2ncnc3ccc(-c4ccccc4C#N)cc23)CC1 | -6.68% (inactive) | –
CCC/C=C(\CCC)C(NS(=O)(=O)c1cccc2cccnc12)c1ccc(-c2ccccc2)cc1 (stereo unspecified) | 3.7% (inactive) | –
O=C(NCc1ccccc1)C(c1ccncc1)N(C(=O)c1csnn1)C1CC1 (stereo unspecified) | -26.9% (inactive) | –
CCn1c(SCC(=O)Nc2nc3ccc(C)cc3s2)nc2c(c1=O)SC(C)C2 (stereo unspecified) | -15.7% (inactive) | –
O=c1cnc2cnc(N3CCOCC3)nc2n1C[C@H]1CCCO1 | 0.524% (inactive) | –
Cc1ccc2nc(N3CCN(S(=O)(=O)c4ccc5c(c4)OCCO5)CC3)c(C#N)cc2c1 | -8.49% (inactive) | –
CC(Cc1ccccc1)N/C=C1\CC(=O)NC1=O (stereo unspecified) | 8.16% (inactive) | –
Cc1ccccc1OCC(=O)N/N=C1\CCOc2c(C)cccc21 | 9.01% (inactive) | –
CC(=O)Nc1cccc(N2C(=O)CCC2=O)c1 | 7.17% (inactive) | –
CCCC[C@@H]1C[C@H]1C(NC(=O)Cc1ccccc1)c1ccc(-c2ccccc2)cc1 (stereo partly specified) | -5.89% (inactive) | –
C/C(=N\NC(=S)Nc1ccc(F)cc1)C1CC1 | -27% (inactive) | –
COC(=O)CSC1=C(C#N)C(c2cccc(F)c2)CC(=O)N1 (stereo unspecified) | -27.1% (inactive) | –
CC(CO)(CO)N=Cc1cc(I)cc(I)c1O | 3.56% [at 11.4 µM] (inactive) | –
O=[N+]([O-])c1ccc(/C=N/N/C(=N/c2ccccn2)c2ccccn2)cc1 | -12.1% (inactive) | –
COCCn1c(C)cc(C2=NNC(=Nc3ccc(F)cc3)SC2)c1C | – | 7.94 µM (active)
CCCCCCCC/C=C\CCCCCCCC(=O)NCc1ccc(O)c(OC)c1 | – | 3.16 µM (active)
CCOc1ccc(C(C)=O)cc1N1C(=O)C2C3C=CC(C3=C(C)C)C2C1=O (stereo unspecified) | -2.5% (inactive) | –
Cc1ccc(OCC(=O)Nc2ccc(Cl)cc2)c(-n2nc3ccccc3n2)c1 | -6.55% (inactive) | –
COc1ccc2[nH]cc(CCNc3ncnc4ccc(-c5c(C)noc5C)cc34)c2c1 | – | 6.31 µM (active)
N#CCCn1c(=O)c(-c2ccc(F)cc2)nc2cnc(N3CCOCC3)nc21 | 3.46% (inactive) | –
Cc1c(OCC(F)(F)F)ccnc1CSc1nc2ccccc2[nH]1 | – | 0.398 µM (active)
COC(=O)[C@@]1(Cc2ccc(OC)cc2)[C@H]2c3cc(C(=O)N4CCCC4)n(Cc4ccc(Cl)c(C(F)(F)F)c4)c3C[C@H]2CN1C(=O)c1ccccc1 | -5.8% (inactive) | –

Structure (SMILES) | activity, negative = inhibition | AC50
Cc1cccc(NC(=O)C2(c3ccccc3)CC2(Cl)Cl)c1 (stereo unspecified) | – | 17.8 µM (active)
CCC(c1nnnn1CCOC)N1CCN(C(=O)c2ccco2)CC1 (stereo unspecified) | -6.06% (inactive) | –
CCN1CCc2c(sc(NC(=S)NC(=O)c3ccccc3)c2C#N)C1 | 1.83% (inactive) | –
O=C(c1cccc(F)c1)N1CCC2(CCN(Cc3ccccc3)CC2)CC1 | – | 7.94 µM (active)
CCOc1cccc2cc(C(N)=O)c(=NCc3ccccc3)oc12 | -3.81% (inactive) | –
COc1ccc(N2CCN(Cc3nc4c(c(=O)[nH]c(=O)n4C)n3CCCc3ccccc3)CC2)cc1 | -9.2% (inactive) | –
COc1ccc(/C=N/NC(=O)CCc2ccccc2)cc1O | -15.1% (inactive) | –
CCOc1cc(C)ccc1OCc1nnc(SCC(=O)c2cccc([N+](=O)[O-])c2)n1CC | 5.77% (inactive) | –
Cc1cccn2c(/C=N/OCc3ccc(F)cc3)c(-c3ccc(Cl)cc3)nc12 | -15.9% (inactive) | –
Cc1ccccc1NC1=NC(=S)N(c2ccccc2)C12CCOC(C)(C)C2 (stereo unspecified) | 0.784% (inactive) | –
CCOC(=O)C1=C(c2ccccc2)N=c2s/c(=C\c3cc(OC)c(OC)c(OC)c3)c(=O)n2C1c1cccs1 (stereo unspecified) | 24.8% (inactive) | –
O=C(O)/C(=C\c1ccc(O)cc1)c1cccc2ccccc12 | -6.42% [at 11.4 µM] (inactive) | –
CCC(C)NS(=O)(=O)c1ccc(OCC(=O)Nc2ccc3c(c2)OCCO3)cc1 (stereo unspecified) | -22.9% (inactive) | –
Cc1nn(C(C)C(=O)N2CCc3ccccc32)c(C)c1[N+](=O)[O-] (stereo unspecified) | -3.76% (inactive) | –
N=c1ccn2c(n1)O[C@H]1[C@@H](OP(=O)(O)O)[C@H](CO)O[C@H]12 | 10.3% [at 11.4 µM] (inactive) | –
S=c1[nH]c2cc(Cl)ccc2s1 | -23.7% (inactive) | –
Cc1ccc(OCCCC(=O)Nc2ccccc2C(F)(F)F)cc1 | -17.2% (inactive) | –
O=C(c1ccc2c(c1)N(Cc1ccccc1)C(=O)CS2)N1CCOCC1 | -12.1% (inactive) | –
CCCNC(=O)OC[C@@H]1O[C@H](CCO/N=C(\C)CCC(=O)OC[C@@H]2O[C@H](c3ccccc3)C=C[C@@H]2Oc2ccc(OC)cc2)C=C[C@@H]1Oc1ccc(OC)cc1 | 5.63% [at 11.4 µM] (inactive) | –
O=c1[nH]c(=S)[nH]c(-c2ccccc2)c1Cc1c(O)ccc2ccccc12 | -6.41% [at 11.4 µM] (inactive) | –
O=S(=O)(O)C1CCNCC1 | 1.02% (inactive) | –
CC(=O)Nc1c2c3c(cccc3n(C)c1=O)C(=O)c1ccccc1-2 | 8.07% (inactive) | –

Structure (SMILES) | activity, negative = inhibition | AC50
COc1ccccc1-c1nnc(NC(C)=O)s1 | -3.89% (inactive) | –
NNC(=O)CNC(c1ccccc1)c1cc(Br)ccc1NC(=O)c1ccccc1Br (stereo unspecified) | – | 7.94 µM (active)
O=[N+]([O-])c1cccnc1N1CCCCC1 | 6.64% (inactive) | –
COc1cccc(-c2ccc3ncnc(N(C)C)c3c2)c1 | – | 10 µM (active)
CC1Cc2ccccc2N1C(=O)c1cc2c(=O)n3ccccc3nc2n1C (stereo unspecified) | -9.59% (inactive) | –
Cc1cccc(C)c1-n1c(SCC(=O)NCc2ccco2)nc2ccccc2c1=O | – | 28.2 µM (active)
O=C(Nc1cccc(F)c1)N1CC[C@@]2(CCCN(C(=O)c3cnccn3)C2)C1 | -0.771% (inactive) | –
CCN1C(=O)[C@H]2[C@@H]3[C@H](O)[C@H](O)CC(=O)[C@H]3CC[C@H]2C1=O | 1.18% [at 11.4 µM] (inactive) and 0.815% [at 11.4 µM] (inactive) | –
C[C@]1(O)CC[C@H]2[C@H]3CC=C4N5CCN=C5CC[C@@]4(C)[C@H]3CC[C@@]21C | -4.3% [at 11.4 µM] (inactive) | –
Clc1ccc2[nH]cc(-c3nnnn3-c3ccccc3)c2c1 | – | 28.2 µM (active)
C=CCNC(=S)NNc1ncnc2sc3c(c12)CC(C)(C)OC3 | -2.64% (inactive) | –
COc1ccc(-c2nc3cnc(N4CCOCC4)nc3n(C[C@H]3CCCO3)c2=O)cc1 | 1.59% (inactive) | –
Cc1ccccc1-c1nccc(-n2ccnc2)n1 | – | 10 µM (active)
O=C(CSCc1c(Cl)cccc1Cl)NCc1cccnc1 | – | 15.8 µM (active)
O=C(NC1CCCC1)c1cccnc1N1CCCCCC1 | 11.3% (inactive) | –
CC(C)C[C@H](NC(=O)[C@@H]1O[C@H]1C(=O)O)C(=O)NCCCCN=C(N)N | 13.8% (inactive) | –
COc1ccc(Oc2c(C=O)c3ccccc3n2C)cc1 | 2.31% (inactive) | –
CC1(C)[C@@H]2CC[C@]1(C)[C@@H](OC(=O)CSC#N)C2 | -15% [at 11.4 µM] (inactive) | –
Cc1ccc(C)c(NC(=O)C2(C)CC3c4ccccc4C2c2ccccc23)c1 (stereo unspecified) | – | 0.2 µM (active)
Cc1cc(OC(=O)c2ccccc2Cl)cc(=O)n1C | -6.09% (inactive) | –
COc1ccc2nc(SCC(=O)NN)cc(C)c2c1 | -12.7% (inactive) | –

Structure (SMILES) | activity, negative = inhibition | AC50
COc1cc(C2C(C#N)=C(N)N(Nc3ccccc3)C3=C2C(=O)CC(C)(C)C3)ccc1OCc1cccc(F)c1 (stereo unspecified) | -10.8% (inactive) | –
OCCCN=C1CCCCC1 | -10.2% [at 11.4 µM] (inactive) | –
CC(=O)NNC(=O)C(O)(c1ccccc1)c1ccccc1 | 4.64% (inactive) | –
O=c1c(-c2ccccc2)nc2cnc(N3CCNCC3)nc2n1-c1ccccc1 | -14.5% (inactive) | –
O=C(O)[C@H]1CCCN(CCC=C(c2ccccc2)c2ccccc2)C1 | -4.61% (inactive) | –
CCOc1ccc(N(C(C)C(=O)NC(C)CC)S(C)(=O)=O)cc1 (stereo unspecified) | -68.4% (inactive) | –
Cc1cn(CC[C@H](N)C(=O)O)c(=O)[nH]c1=O | -3.77% [at 11.4 µM] (inactive) | –
Cc1nc2ncnn2c(C)c1CCC(=O)NCc1ccco1 | -13% (inactive) | –
COc1ccccc1-c1nc(NCc2ccccc2)c2ccccc2n1 | – | 1.58 µM (active)
CCNc1ncc2nc(C)c(=O)n(Cc3cccs3)c2n1 | -10.2% (inactive) | –
N=C(N)SCCc1cnc[nH]1 | – | 25.1 µM (active) and 6.31 µM (active)
CCCOC(=O)c1ccc(NC(=O)c2cn(CC)c3nc(C)ccc3c2=O)cc1 | -27.3% (inactive) | –
CC1CCCC(n2c(=S)[nH]c3ccccc3c2=O)C1C (stereo unspecified) | -26.2% (inactive) | –
CCOC(=O)CSC1=C(C#N)C(c2sccc2C)CC(=O)N1 (stereo unspecified) | 3.89% (inactive) | –
COc1ccc(C(=O)n2nc(-c3ccccc3)nc2SC)cc1 | -5.42% (inactive) | –
CN1CCN2c3ncccc3Cc3ccccc3C2C1 (stereo unspecified) | – | 0.501 µM (active)
Cc1oc(-c2ccccc2Cl)nc1CSCC(=O)NC1CC1 | -21.5% (inactive) | –
O=C(CN1C(=O)C2C3C=CC(C3)C2C1=O)Nc1ccc2c(c1)OCCO2 (stereo unspecified) | -6.26% (inactive) | –
CSc1nc(Oc2ccc(F)cc2)c2ccccc2n1 | -4.49% (inactive) | –
CCn1c2ccccc2c2nnc(NCCCO)nc21 | 3.89% [at 11.4 µM] (inactive) | –
